Growth data for four compounds are collected here from PubChem BioAssay (NCI).

Compounds without any hit were thinned out: in the full panel of roughly 83,000, 20% have a hit.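 Single-concentration screen, 48 h exposure, 96-well plates. Endpoint: percent growth. Below 10 = active.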 A number with no mark means an inactive call. The source made the active and inactive calls.

This test concerns HL-60(TB) leukemia. Briefly: NCI-60 one-dose screen, 48 h (100 = growth as untreated, 0 = no growth, -100 = all killed). Particulars: 10 µM unless noted.
For `CCNCc1ccccc1`, the growth was 101%. `CC1SC(c2ccc(Cl)cc2)N(CCc2cccs2)C1=O` (centres undefined): the growth is -3.88% (active).

Turning to `COc1cc(N2C(=O)[C@H](c3ccccc3)C2c2ccc(SC)cc2)cc(OC)c1OC` (some centres undefined), the growth was -45.7% (active). Take `CN(CCOc1ccc(CC2SC(=O)NC2=O)cc1)c1ccccn1` (centres undefined): the growth is 128%.
